Experimental data from PubChem BioAssay (NCI).
This is part of a sample that, as a whole, favours compounds with a hit. Of some 83,000 tested, about 20% had one in any assay.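 Note: values are percent growth. 100 is the growth of untreated cells, values between 100 and 0 indicate rising inhibition; between -100 and 0 indicates cell death.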 Calls of active or inactive are those of the source. How the source made its calls: active means growth percent below 10; inactive means the rest.

What follows are compounds tested on MDA-MB-468 breast (assay: NCI-60 one-dose screen, 48 h (100 = growth as untreated, 0 = no growth, -100 = all killed)). Details: 10 µM unless noted.

| SMILES | growth |
| --- | --- |
| CC1(C)NC2=C(C(Nc3cccnc3)N1)C(c1ccc([N+](=O)[O-])cc1)C(C(=O)c1ccc(N=[N+]=[N-])cc1)O2 (stereo not drawn) | 115% (inactive) |
| CN(C)c1nc2c([nH]1)c(=O)n(C)c(=O)n2C | 101% (inactive) |
| CCOC(=O)C1=C(CCl)NC(=O)NC1c1ccc2c(c1)OCO2 (stereo not drawn) | -1.1% (active) |
| Cc1ccc(C(=O)c2oc3ccc4c(C)cc(=O)oc4c3c2C)cc1 | 16% (inactive) |
| CCOc1cccc2c(NC(C)CCCN(CC)CC)c(C)cnc12 (stereo not drawn) | 92.9% (inactive) |
| CCN1C2CCC1/C(=C\c1ccccc1)C(=O)/C2=C/c1ccccc1 | 16.1% (inactive) |
| CC(C)(C)n1cc(-c2ccnc(NCCNS(=O)(=O)c3cccc4ccccc34)c2)c(-c2cccc(O)c2)n1 | 46.2% (inactive) |
| COc1ccc2nc(-n3nc(C)cc3C)c(-n3nc(C)cc3C)nc2c1 | 103% (inactive) |
| Cn1c2ccccc2c2c3c(c4c5ccccc5n(C)c4c21)C(=O)OC3 | 101% (inactive) |
| CCCCn1c(-c2ccc(-c3nc(-c4ccc(Cl)cc4)no3)cc2)nc(-c2ccccc2)c1-c1ccccc1 | 106% (inactive) |
| CC[C@H](Nc1ncnc2nc[nH]c12)c1nc2cccc(NCc3ccc(C(=O)NO)o3)c2c(=O)n1-c1ccccc1 | 84.7% (inactive) |
| FC(F)(F)c1cccc([Si](F)(c2cccc(C(F)(F)F)c2)c2cccc(C(F)(F)F)c2)c1 | 54.4% (inactive) |
| Cc1ccc(Nc2ccc(O)c3c2C(=O)c2c(O)ccc(Nc4ccc(C)cc4)c2C3=O)cc1 | 95.8% (inactive) |
